Experimental data published in PubChem BioAssay (Tox21).
Records with an inconclusive call do not appear. Calls of active or inactive are those of the source. Unless noted, calls follow the shape of the full dose curve.

Columns and labels:
[1] = Nuclear factor erythroid 2-related factor 2/antioxidant responsive element (Nrf2/ARE) small molecule agonists: luciferase reporter gene qHTS assay in human keratinocytes (AID 1919969); also: nearly all actives have a fitted effect of over 35% in size; also: potency is read from the fitted curve at half-maximal effect
[2] = target: Gonadotropin-releasing hormone receptor (Homo sapiens) (UniProt P30968); experiment: Human gonadotropin-releasing hormone receptor (GnRHR) small molecule agonists, calcium flux assay in GnRHR-HEK293 cells (AID 1920063); also: nearly all actives have a fitted effect of over 35% in size
Method in brief: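 Agonist activity was measured as intracellular calcium flux in HEK293 cells engineered to stably express human GnRHR. After dye loading for 1 hour at 37 C, compounds in DMSO were added and fluorescence was followed for 3 minutes.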

[3] = target: KiSS-1 receptor (Homo sapiens) (UniProt Q969F8); experiment: Human kisspeptin (KISS1R) small molecule agonists, calcium flux assay in KISS1R-HEK293 cells (AID 1920064; active = well fitted activation curve with a large enough effect in the repeat runs)
Method in brief: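 Agonist activity is monitored as intracellular calcium rise in engineered HEK293 cells carrying human KISS1R. Cells are dye-loaded for 1 h at 37 C before compound addition, and fluorescence is recorded for 3 min.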

[4] = G protein-coupled receptor (GPCR) small molecule agonists, calcium flux assay: HEK293 wild type cell line counter screen (AID 1920065)
Method in brief: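 Seed cells, incubate 18 h (37 C, 5% CO2); add calcium dye, 1 h at 37 C; pin-transfer compounds, ATP control or DMSO; read fluorescence 480/540 nm each second for 3 min.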

[5] = p53 small molecule agonists, cell-based qHTS assay with human liver microsomes: qHTS cell viability counter screen (AID 1963579); also: nearly all actives have a fitted effect of over 45% in size; also: potency is read from the fitted curve at half-maximal effect
Method in brief: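 Metabolic activation used human liver microsomes and NADPH, both 0.5 mg/mL final, over 16 hours at 37 C on p53RE-bla cells (4,000/well). Cytotoxicity measured by CellTiter-Glo luminescence, 30 min at room temperature.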

[6] = p53 small molecule agonists, cell-based qHTS assay with rat liver microsomes: qHTS cell viability counter screen (AID 1963580); also: nearly all actives have a fitted effect of over 45% in size
Method in brief: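 Cytotoxicity counter screen: intracellular ATP read by CellTiter-Glo luminescence in the p53 reporter wells. HCT-116 p53RE-bla cells were treated for 16 h at 37 C alongside rat liver microsomes and NADPH, each 0.5 mg/mL final.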

[7] = p53 small molecule agonists, cell-based qHTS assay: qHTS cell viability counter screen (AID 1963581); also: nearly all actives have a fitted effect of over 45% in size
Method in brief: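 Viability was counter-screened in parallel with the p53 agonist reporter by measuring intracellular ATP luminescence in the same HCT-116 p53RE-bla wells after 16 h compound treatment at 37 C.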

[8] = target: 5-hydroxytryptamine receptor 2A (Homo sapiens) (UniProt P28223); experiment: 5-hydroxytryptamine receptor 2A (HTR2A) small molecule antagonists, cell-based qHTS assay (AID 1963586); also: nearly all actives have a fitted effect of over 45% in size
Method in brief: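 CHO cells stably expressing human HTR2A were plated for 18 h at 37 C, then loaded with calcium dye for 1 h. Compounds were preincubated 5 min at room temperature before DOI (4 nM solution) was added. Kinetic fluorescence was read for 3 min.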

[9] = target: 5-hydroxytryptamine receptor 2A (Homo sapiens) (UniProt P28223); experiment: 5-hydroxytryptamine receptor 2A (HTR2A) small molecule agonists, cell-based qHTS assay (AID 1963587); also: nearly all actives have a fitted effect of over 30% in size; also: potency is read from the fitted curve at half-maximal effect
Method in brief: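 Kinetic calcium-flux fluorescence (2 min, 1 sec intervals) after compound addition in agonist mode. HTR2A-CHO cells were cultured 18 h, then dye-loaded 1 h at 37 C.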

[10] = target: Muscarinic acetylcholine receptor M1 (Homo sapiens) (UniProt P11229); experiment: Cholinergic receptor muscarinic 1 (CHRM1) small molecule antagonists, cell-based qHTS assay (AID 1963588); also: nearly all actives have a fitted effect of over 40% in size
Method in brief: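 Compounds were tested at 15 concentrations in three independent runs. Dye-loaded CHRM1-CHO cells were exposed 5 min at room temperature before stimulation by acetylcholine added at 50nM. Intracellular calcium was read kinetically on FDSS for 3 min.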

[11] = target: Muscarinic acetylcholine receptor M1 (Homo sapiens) (UniProt P11229); experiment: Cholinergic receptor muscarinic 1 (CHRM1) small molecule agonists, cell-based qHTS assay (AID 1963589); also: nearly all actives have a fitted effect of over 35% in size
Method in brief: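 Cells were plated and incubated 18 h at 37 C/5% CO2, loaded with calcium dye for 1 h at 37 C, then treated with compounds in DMSO. Fluorescence was recorded kinetically at 1 sec intervals.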

[12] = cAMP Responsive Elements (CRE) small molecule agonists, cell-based qHTS assay (AID 1963590)
Method in brief: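 Cells carrying a CRE-driven beta-lactamase reporter (HEK 293T) are seeded, incubated overnight (18 h), and treated with test compounds for 3 h at 37 C; reporter activity is then detected with a FRET substrate after 2 h at room temperature.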

[13] = cAMP Responsive Elements (CRE) small molecule antagonists, cell-based qHTS assay (AID 1963591; active = well fitted inhibition curve with a large enough effect in the signal ratio in the repeat runs, not every such curve was filed as active; the % refers to the signal ratio)
Method in brief: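 Cells (CRE-bla HEK 293T, DMEM with 10% dialyzed FBS and 25 mM HEPES) are seeded and incubated 18 h. Compounds are added with NKH477 agonist at 0.25 uM final for 3 h, then FRET substrate for 2 h.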

[14] = target: Beta-2 adrenergic receptor (Homo sapiens) (UniProt P07550); experiment: Adrenergic beta2 receptor (ADRB2) small molecule antagonists, cell-based qHTS assay (AID 1963592); also: series mostly up to about 92 µM; nearly all actives have a fitted effect of over 50% in size
Method in brief: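 Assay format: CHO-ADRB2 cells, 18-20hr seeding at 37C/5% CO2, then compound plus 1nM isoproterenol agonist mix for 0.5hr RT. Homogeneous time-resolved fluorescence cAMP detection after 1hr, expressed as 665/615 nm ratio.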

[15] = target: Beta-2 adrenergic receptor (Homo sapiens) (UniProt P07550); experiment: Adrenergic beta2 receptor (ADRB2) small molecule agonists, cell-based qHTS assay (AID 1963593);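 also: CHO cells stably overexpressing human ADRB2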
Method in brief: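 CHO cells stably over-expressing ADRB2 were plated overnight at 37C, then dosed with compounds plus a stimulation mix containing 100uM IBMX and 25uM Ro-20-1724 for 0.5hr at room temperature. cAMP was measured by HTRF competition, 1hr.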

[16] = target: D(2) dopamine receptor (Homo sapiens) (UniProt P14416); experiment: Dopamine D2 receptor (DRD2) small molecule agonists, cell-based qHTS assay (AID 1963594); also: nearly all actives have a fitted effect of over 35% in size; also: potency is read from the fitted curve at half-maximal effect
Method in brief: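 cAMP accumulation in DRD2-HEK293 cells measured by HTRF after 1 h detection; compounds added 10 min before NKH477 (200nM […]) forskolin-analogue stimulation, 30 min at room temperature, with Ro20-1724 present at 0.1 mM final.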

[17] = target: D(2) dopamine receptor (Homo sapiens) (UniProt P14416); experiment: Dopamine D2 receptor (DRD2) small molecule antagonists, cell-based qHTS assay (AID 1963595; active = well fitted inhibition curve with a large enough effect in the signal ratio in the repeat runs, with a control signal flat; the % refers to the signal ratio)
Method in brief: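 Antagonist mode in DRD2-HEK293 cells: after compound addition with 0.1 mM Ro20-1724, cells received quinpirole (12 nM) and NKH477 (200 nM) for 30 min at room temperature; HTRF cAMP read after 1 h detection.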

[18] = p53 small molecule agonists, cell-based qHTS assay with rat liver microsomes (AID 1963578)
Method in brief: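 Metabolic activation by rat liver microsomes and NADPH, each 0.5 mg/mL final, added right after compounds to p53RE-bla reporter cells (4,000/well, plated 5 h earlier). 16 h at 37 C, then LiveBLAzer substrate for 2 h at room temperature in the dark; fluorescence read-out.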

[19] = p53 small molecule agonists, cell-based qHTS assay with human liver microsomes (AID 1963577);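 also: p53 response element beta-lactamase reporter cells with liver microsomes plus NADPH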
Method in brief: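 With metabolic activation: human liver microsomes (0.5 mg/mL final) plus NADPH (0.5 mg/mL final) added alongside compounds to p53RE-bla cells; 16 h 37 C exposure; beta-lactamase read by LiveBLAzer fluorescence.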

[20] = p53 small molecule agonists, cell-based qHTS assay (AID 1963582; active = well fitted activation curve with a large enough effect in the signal ratio in the repeat runs, not every such curve was filed as active; the % refers to the signal ratio; also: potency is read from the fitted curve at half-maximal effect)
Method in brief: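 Cells carrying a p53-responsive bla reporter are treated with test compounds for 16 h at 37 C; beta-lactamase activity is then detected with LiveBLAzer B/G FRET substrate after 2 h at room temperature.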

Measured: Potency

Sequence of Muscarinic acetylcholine receptor M1 (Homo sapiens) (P11229 whole entry, looked up): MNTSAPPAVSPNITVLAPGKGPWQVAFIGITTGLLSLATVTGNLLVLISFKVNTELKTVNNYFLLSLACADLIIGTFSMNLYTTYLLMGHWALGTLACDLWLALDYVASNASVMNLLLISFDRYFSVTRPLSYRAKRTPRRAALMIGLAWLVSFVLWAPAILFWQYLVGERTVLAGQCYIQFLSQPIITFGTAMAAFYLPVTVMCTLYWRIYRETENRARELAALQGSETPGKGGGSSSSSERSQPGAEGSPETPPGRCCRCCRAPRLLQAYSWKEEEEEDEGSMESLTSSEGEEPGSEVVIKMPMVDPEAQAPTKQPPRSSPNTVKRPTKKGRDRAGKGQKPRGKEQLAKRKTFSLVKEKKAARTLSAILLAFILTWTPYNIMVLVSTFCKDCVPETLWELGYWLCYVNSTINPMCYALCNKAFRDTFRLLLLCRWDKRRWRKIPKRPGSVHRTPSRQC
Sequence of KiSS-1 receptor (Homo sapiens) (Q969F8 whole entry, looked up): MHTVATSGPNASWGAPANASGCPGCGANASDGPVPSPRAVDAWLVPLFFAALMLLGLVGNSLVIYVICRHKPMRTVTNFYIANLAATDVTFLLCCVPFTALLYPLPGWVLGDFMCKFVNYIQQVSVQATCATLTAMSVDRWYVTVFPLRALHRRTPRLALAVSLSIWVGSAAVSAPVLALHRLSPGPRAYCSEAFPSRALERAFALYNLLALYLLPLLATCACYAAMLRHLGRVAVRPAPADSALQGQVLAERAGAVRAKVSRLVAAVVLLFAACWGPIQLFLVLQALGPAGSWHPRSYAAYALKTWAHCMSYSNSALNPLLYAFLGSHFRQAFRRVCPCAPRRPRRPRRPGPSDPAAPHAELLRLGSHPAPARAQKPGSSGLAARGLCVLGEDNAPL
Sequence of D(2) dopamine receptor (Homo sapiens) (P14416 whole entry, looked up): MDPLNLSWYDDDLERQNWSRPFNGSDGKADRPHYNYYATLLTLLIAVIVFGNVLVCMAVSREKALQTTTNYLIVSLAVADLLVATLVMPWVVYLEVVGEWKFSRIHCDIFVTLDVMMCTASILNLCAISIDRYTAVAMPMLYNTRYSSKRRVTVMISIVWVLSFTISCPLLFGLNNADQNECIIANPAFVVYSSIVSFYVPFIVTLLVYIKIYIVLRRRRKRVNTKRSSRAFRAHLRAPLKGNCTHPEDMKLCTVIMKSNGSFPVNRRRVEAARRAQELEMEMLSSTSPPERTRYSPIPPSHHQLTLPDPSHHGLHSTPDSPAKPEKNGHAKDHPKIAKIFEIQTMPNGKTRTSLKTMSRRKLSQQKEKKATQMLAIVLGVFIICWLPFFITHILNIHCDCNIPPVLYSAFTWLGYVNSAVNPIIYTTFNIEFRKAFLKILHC
Sequence of Gonadotropin-releasing hormone receptor (Homo sapiens) (P30968 whole entry, looked up): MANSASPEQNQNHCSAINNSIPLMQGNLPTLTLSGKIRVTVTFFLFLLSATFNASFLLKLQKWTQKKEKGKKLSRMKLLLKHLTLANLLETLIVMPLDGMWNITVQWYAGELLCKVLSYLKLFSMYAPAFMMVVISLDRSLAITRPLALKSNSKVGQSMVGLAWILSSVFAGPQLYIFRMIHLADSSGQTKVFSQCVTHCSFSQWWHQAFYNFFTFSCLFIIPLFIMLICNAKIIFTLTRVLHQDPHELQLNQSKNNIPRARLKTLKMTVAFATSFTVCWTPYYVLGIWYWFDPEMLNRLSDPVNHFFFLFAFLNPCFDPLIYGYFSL
Sequence of Beta-2 adrenergic receptor (Homo sapiens) (P07550 whole entry, looked up): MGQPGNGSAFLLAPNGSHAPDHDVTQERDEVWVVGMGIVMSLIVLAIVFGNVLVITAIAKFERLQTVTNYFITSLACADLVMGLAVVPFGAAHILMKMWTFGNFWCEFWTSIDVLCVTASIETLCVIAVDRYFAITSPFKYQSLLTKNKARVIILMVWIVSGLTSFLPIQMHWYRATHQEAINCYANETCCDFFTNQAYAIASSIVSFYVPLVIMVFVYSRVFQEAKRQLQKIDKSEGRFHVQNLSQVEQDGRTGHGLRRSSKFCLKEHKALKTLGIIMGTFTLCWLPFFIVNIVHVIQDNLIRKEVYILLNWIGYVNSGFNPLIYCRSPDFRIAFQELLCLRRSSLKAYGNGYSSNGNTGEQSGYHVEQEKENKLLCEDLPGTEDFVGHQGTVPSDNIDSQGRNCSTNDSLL
Sequence of 5-hydroxytryptamine receptor 2A (Homo sapiens) (P28223 whole entry, looked up): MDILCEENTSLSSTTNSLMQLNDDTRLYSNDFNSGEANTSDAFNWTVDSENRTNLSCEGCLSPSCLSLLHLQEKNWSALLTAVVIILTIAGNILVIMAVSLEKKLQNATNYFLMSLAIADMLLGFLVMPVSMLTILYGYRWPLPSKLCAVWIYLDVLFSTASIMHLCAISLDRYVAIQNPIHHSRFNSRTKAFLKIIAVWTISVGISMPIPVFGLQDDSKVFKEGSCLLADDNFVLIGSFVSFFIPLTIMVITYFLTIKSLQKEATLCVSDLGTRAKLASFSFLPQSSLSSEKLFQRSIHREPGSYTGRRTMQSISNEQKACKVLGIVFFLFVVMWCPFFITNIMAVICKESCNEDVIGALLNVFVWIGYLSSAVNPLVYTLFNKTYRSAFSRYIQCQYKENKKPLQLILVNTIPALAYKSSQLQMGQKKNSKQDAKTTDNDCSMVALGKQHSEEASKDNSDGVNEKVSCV

Clc1ccccc1
not listed: [18] | [19] | [20]
inactive: all other assays above

CN(C)C1CCCCC1
not listed: [15] | [16] | [18] | [19] | [20]
inactive: all other assays above

CCCCN(CCCC)C(=S)S
active: [1] 68.6 µM
not listed: [13] | [15] | [16] | [18] | [19] | [20]
inactive: all other assays above

Cc1c(F)c(F)c(COC(=O)C2C(/C=C(\Cl)C(F)(F)F)C2(C)C)c(F)c1F (configuration not stated)
active: [1] 30.6 µM
not listed: [12] | [15] | [16] | [19] | [20]
inactive: all other assays above

CSC(C)(C)/C=N/O
not listed: [15] | [16] | [17] | [18] | [19] | [20]
inactive: all other assays above

NC(=O)C(Cl)(Cl)Cl
not listed: [15] | [18] | [19] | [20]
inactive: all other assays above

CC1=C(C(=O)Nc2ccccc2)S(=O)(=O)CCO1
active: [1] 10.9 µM | [20] 28.9 µM
not listed: [5] | [7] | [15] | [18]
inactive: all other assays above

CCOP(=O)(O)C(N)=O
not listed: [11] | [15] | [18] | [19] | [20]
inactive: all other assays above

Oc1ccc([C@H]2CNCc3c2ccc(O)c3O)cc1O
active: [9] 9.52 µM | [16] 17.4 µM
not listed: [8] | [12] | [14] | [15] | [18] | [19] | [20]
inactive: all other assays above

O=C(Nc1ccccc1)Nc1ccnc(Cl)c1
not listed: [7] | [8] | [12] | [13] | [19] | [20]
inactive: all other assays above

O.O.O.O=C([O-])[C@H]([O-])[C@@H]([O-])C(=O)[O-].O=C([O-])[C@H]([O-])[C@@H]([O-])C(=O)[O-].[K+].[K+].[Sb+3].[Sb+3]
active: [1] 61.4 µM | [5] 36.5 µM
not listed: [7] | [18] | [19] | [20]
inactive: all other assays above

ClC1=C(Cl)[C@]2(Cl)[C@H]3[C@H]([C@H]4C=C[C@H]3C4)[C@@]1(Cl)C2(Cl)Cl
active: [1] 19.3 µM
not listed: [12] | [15] | [19]
inactive: all other assays above

CNC(=O)O/N=C(\C)C(C)S(C)(=O)=O (configuration not stated)
active: [1] 708 µM | [5] 316 µM
not listed: [6] | [16] | [18] | [19] | [20]
inactive: all other assays above

C=C(C)C(=O)OCCCCOC(=O)C(=C)C
not listed: [12] | [16] | [18] | [19] | [20]
inactive: all other assays above

Oc1c(Cl)c(Cl)cc(Cl)c1Cl
not listed: [12] | [13] | [16] | [19] | [20]
inactive: all other assays above

CCSC(=O)N(CC)C1CCCCC1
not listed: [12] | [15] | [18] | [19] | [20]
inactive: all other assays above
